Several values for one entry are separate records, joined by “and”; a condition that tells them apart may be missing. Equal values may be shown once. Among all 5,500 compounds or so, about 2,000 (36%) were called active. Roughly 18% stayed inconclusive and do not appear here. Rule as the data show it: active = normalized growth mostly below about 0.91 (no sharp cut-off); inconclusive = no clear call, values can overlap the other calls; inactive = mostly above about 0.92. The list shows a part of the results.
Assay: chemical genetic growth profiling, strain panel (AID 1159580);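 also: tested at 20 µM; growth read once vehicle control cultures reached saturation at 30 °C; 1 = growth at the plate median or of vehicle wells; lower values mean less growth of the strain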
Details: S. cerevisiae deletion strains, growth OD

Measured: normalized growth

CCCCCCCCCCCCC[N+](C)(C)Cc1ccccc1
active: locus YAL013W, strain DEP1, stronger effect = lower value 0.0555 | locus YAL021C, strain ccr4, stronger effect = lower value 0.0637 | locus YAL026C, strain drs2, stronger effect = lower value 0.0609 | locus YAL030W, strain snc1, stronger effect = lower value 0.0556 | locus YBL061C, strain skt5, stronger effect = lower value 0.0585 | locus YBR009C, strain hhf1, stronger effect = lower value 0.0639 | locus YBR021W, strain FUR4, stronger effect = lower value 0.0876 | locus YBR023C, strain chs3, stronger effect = lower value 0.0617 | locus YBR171W, strain sec66, stronger effect = lower value 0.0746 | locus YBR229C, strain ROT2, stronger effect = lower value 0.0463 | locus YBR231C, strain swc5, stronger effect = lower value 0.0605 | locus YBR279W, strain paf1, stronger effect = lower value 0.0571 | locus YCL011C, strain gbp2, stronger effect = lower value 0.0555 | locus YCL016C, strain dcc1, stronger effect = lower value 0.0666 | locus YCL029C, strain bik1, stronger effect = lower value 0.0604 | locus YCL069W, strain vba3, stronger effect = lower value 0.0638 | locus YCR088W, strain abp1, stronger effect = lower value 0.059 | locus YDL005C, strain med2, stronger effect = lower value 0.073 | locus YDL035C, strain GPR1, stronger effect = lower value 0.0501 | locus YDL040C, strain nat1, stronger effect = lower value 0.0568 | locus YDL074C, strain BRE1, stronger effect = lower value 0.078 | locus YDL101C, strain DUN1, stronger effect = lower value 0.0549 | locus YDL134C, strain PPH21, stronger effect = lower value 0.0476 | locus YDL185W, strain tfp1, stronger effect = lower value 0.0592 | locus YDL192W, strain arf1, stronger effect = lower value 0.0605 | locus YDR001C, strain nth1, stronger effect = lower value 0.0567 | locus YDR069C, strain doa4, stronger effect = lower value 0.0672 | locus YDR101C, strain arx1, stronger effect = lower value 0.0615 | locus YDR137W, strain rgp1, stronger effect = lower value 0.12 | locus YDR159W, strain sac3, stronger effect = lower value 0.0884 | locus YDR162C, strain NBP2, stronger effect = lower value 0.0468 | locus YDR195W, strain ref2 0.118 | locus YDR297W, strain sur2, stronger effect = lower value 0.0581 | locus YDR318W, strain mcm21, stronger effect = lower value 0.063 | locus YDR334W, strain swr1, stronger effect = lower value 0.0601 | locus YDR335W, strain msn5, stronger effect = lower value 0.0563 | locus YDR388W, stronger effect = lower value 0.0567 | locus YDR392W, strain spt3, stronger effect = lower value 0.0701 | locus YDR502C, strain sam2, stronger effect = lower value 0.0651 | locus YEL003W, strain gim4, stronger effect = lower value 0.0517 | locus YEL037C, strain rad23, stronger effect = lower value 0.0542 | locus YEL061C, strain CIN8 (second series), stronger effect = lower value 0.0587 | locus YEL061C, strain CIN8, stronger effect = lower value 0.0483 | locus YER015W, strain faa2, stronger effect = lower value 0.0622 | locus YER016W, strain bim1, stronger effect = lower value 0.063 | locus YER110C, stronger effect = lower value 0.0733 | locus YER111C, strain swi4, stronger effect = lower value 0.0674 | locus YER155C, strain BEM2 (second series), stronger effect = lower value 0.0862 | locus YER155C, strain BEM2, stronger effect = lower value 0.0618 | locus YER167W, strain BCK2, stronger effect = lower value 0.0502 | locus YFR010W, strain ubp6, stronger effect = lower value 0.0662 | locus YGL078C, strain dbp3, stronger effect = lower value 0.0681 | locus YGL086W, strain mad1, stronger effect = lower value 0.0582 | locus YGL167C, strain pmr1, stronger effect = lower value 0.0698 | locus YGL173C, strain kem1, stronger effect = lower value 0.0657 | locus YGL227W, strain vid30, stronger effect = lower value 0.0603 | locus YGL240W, strain doc1, stronger effect = lower value 0.0764 | locus YGL248W, strain PDE1, stronger effect = lower value 0.0462 | locus YGL253W, strain hxk2, stronger effect = lower value 0.0524 | locus YGR078C, strain PAC10, stronger effect = lower value 0.0524 | locus YGR135W, strain pre9, stronger effect = lower value 0.0647 | locus YGR229C, strain SMI1, stronger effect = lower value 0.0592 | locus YGR252W, strain gcn5, stronger effect = lower value 0.206 | locus YHR013C, strain ard1, stronger effect = lower value 0.102 | locus YHR027C, strain rpn1, stronger effect = lower value 0.0626 | locus YHR030C, strain SLT2, stronger effect = lower value 0.0492 and 0.104 | locus YHR079C, strain IRE1 (second series), stronger effect = lower value 0.0567 | locus YHR079C, strain IRE1, stronger effect = lower value 0.111 | locus YHR094C, strain hxt1, stronger effect = lower value 0.058 | locus YHR129C, strain ARP1, stronger effect = lower value 0.0544 | locus YHR142W, strain chs7, stronger effect = lower value 0.0737 | locus YHR200W, strain rpn10, stronger effect = lower value 0.0601 | locus YIL066C, strain RNR3, stronger effect = lower value 0.0508 | locus YIL073C, strain SPO22, stronger effect = lower value 0.129 | locus YIL125W, strain kgd1, stronger effect = lower value 0.0665 | locus YIR030C, strain dcg1, stronger effect = lower value 0.0594 | locus YJL092W, strain hpr5, stronger effect = lower value 0.0601 | locus YJL095W, strain BCK1 (second series), stronger effect = lower value 0.0575 | locus YJL095W, strain BCK1, stronger effect = lower value 0.0546 and 0.0934 | locus YJL115W, strain asf1, stronger effect = lower value 0.0698 | locus YJL129C, strain trk1, stronger effect = lower value 0.0815 | locus YJL134W, strain LCB3, stronger effect = lower value 0.0471 | locus YJL154C, strain vps35, stronger effect = lower value 0.0584 | locus YJL164C, strain tpk1, stronger effect = lower value 0.0596 | locus YJL166W, strain qcr8, stronger effect = lower value 0.0642 | locus YJL168C, strain set2, stronger effect = lower value 0.0571 | locus YJL187C, strain SWE1 (second series), stronger effect = lower value 0.0466 | locus YJR043C, strain POL32, stronger effect = lower value 0.0593 | locus YJR066W, strain TOR1, stronger effect = lower value -0.000757

Source: PubChem BioAssay AID1159580 (chemical genetic matrix, 2015)
